Key:
Experiment in all cases: DAPPL (digital affinity profiling via proximity ligation, sequencing); 10 mM Tris-HCl pH 7.5, 50 mM NaCl, 1 mM DTT, 4% glycerol, room temperature, 30 min; GST-TFs on glutathione beads, 16-mer random dsDNA library, 0.1% formaldehyde crosslink after washing; high values mean tight binding
[1] = target: T1, FLI1 (Homo sapiens, UniProt Q01543 1-452); conditions: protein: recombinant; tags: N-terminal GST; dsDNA, one strand shown
T1 sequence: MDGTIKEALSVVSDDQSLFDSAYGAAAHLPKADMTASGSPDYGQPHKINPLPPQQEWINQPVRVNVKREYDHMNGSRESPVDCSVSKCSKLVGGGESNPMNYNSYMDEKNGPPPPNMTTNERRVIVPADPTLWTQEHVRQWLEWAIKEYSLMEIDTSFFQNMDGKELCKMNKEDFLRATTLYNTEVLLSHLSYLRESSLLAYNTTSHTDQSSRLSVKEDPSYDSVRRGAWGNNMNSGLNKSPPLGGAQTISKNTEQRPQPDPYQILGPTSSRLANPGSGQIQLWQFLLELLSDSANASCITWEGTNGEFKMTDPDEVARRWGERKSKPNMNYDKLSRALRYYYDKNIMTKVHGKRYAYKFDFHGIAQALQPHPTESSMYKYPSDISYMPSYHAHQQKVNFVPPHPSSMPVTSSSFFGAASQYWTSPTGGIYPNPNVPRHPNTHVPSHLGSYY
How it was run: (§1)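 Each value of binding signal is a hexamer's read frequency for a factor divided by the same hexamer's frequency in the tag-only sample. Barcoded, bead-captured GST fusions of human transcription factors made in yeast were pooled with that sample and incubated with 200 nmole of a random double-stranded 16-mer DNA library in Tris/NaCl/DTT/glycerol buffer at room temperature for 30 min. Washing, 0.1% formaldehyde crosslinking, proximity ligation, PCR and Illumina NextSeq500 sequencing followed.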

[2] = target: T2, ELK1 (Homo sapiens, UniProt P19419 1-428); conditions: protein: recombinant; tags: N-terminal GST; dsDNA, one strand shown
T2 sequence: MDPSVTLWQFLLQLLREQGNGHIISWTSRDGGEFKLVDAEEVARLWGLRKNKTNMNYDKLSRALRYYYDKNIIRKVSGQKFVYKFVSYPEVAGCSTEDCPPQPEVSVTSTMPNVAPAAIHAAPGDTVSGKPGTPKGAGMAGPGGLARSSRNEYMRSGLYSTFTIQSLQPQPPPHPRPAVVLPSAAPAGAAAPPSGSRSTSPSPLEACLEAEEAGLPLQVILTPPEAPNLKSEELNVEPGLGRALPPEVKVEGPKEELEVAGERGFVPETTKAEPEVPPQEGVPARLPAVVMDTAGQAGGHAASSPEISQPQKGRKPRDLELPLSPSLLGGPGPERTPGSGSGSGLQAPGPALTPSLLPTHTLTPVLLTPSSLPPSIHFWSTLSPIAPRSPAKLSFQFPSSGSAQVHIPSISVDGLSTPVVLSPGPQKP
How it was run: as §1

[3] = target: T3, ERG (Homo sapiens, UniProt P11308 1-479); conditions: protein: recombinant; tags: N-terminal GST; dsDNA, one strand shown
T3 sequence: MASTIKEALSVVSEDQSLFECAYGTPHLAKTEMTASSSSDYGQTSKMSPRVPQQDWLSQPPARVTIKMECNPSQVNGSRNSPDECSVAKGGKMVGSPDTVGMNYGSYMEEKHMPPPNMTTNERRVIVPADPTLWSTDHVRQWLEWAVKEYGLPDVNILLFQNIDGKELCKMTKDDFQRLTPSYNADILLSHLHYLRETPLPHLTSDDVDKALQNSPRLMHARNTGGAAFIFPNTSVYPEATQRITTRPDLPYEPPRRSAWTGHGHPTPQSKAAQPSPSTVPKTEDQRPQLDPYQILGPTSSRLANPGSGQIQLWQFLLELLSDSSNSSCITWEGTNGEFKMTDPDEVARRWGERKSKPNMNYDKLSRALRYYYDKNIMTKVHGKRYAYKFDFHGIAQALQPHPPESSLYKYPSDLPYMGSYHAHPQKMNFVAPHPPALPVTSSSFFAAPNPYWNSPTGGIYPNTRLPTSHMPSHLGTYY
How it was run: as §1

[4] = target: ELF1 (Homo sapiens, UniProt P32519 1-619); conditions: protein: recombinant; tags: N-terminal GST; dsDNA, one strand shown
ELF1, sequence (P32519 whole entry): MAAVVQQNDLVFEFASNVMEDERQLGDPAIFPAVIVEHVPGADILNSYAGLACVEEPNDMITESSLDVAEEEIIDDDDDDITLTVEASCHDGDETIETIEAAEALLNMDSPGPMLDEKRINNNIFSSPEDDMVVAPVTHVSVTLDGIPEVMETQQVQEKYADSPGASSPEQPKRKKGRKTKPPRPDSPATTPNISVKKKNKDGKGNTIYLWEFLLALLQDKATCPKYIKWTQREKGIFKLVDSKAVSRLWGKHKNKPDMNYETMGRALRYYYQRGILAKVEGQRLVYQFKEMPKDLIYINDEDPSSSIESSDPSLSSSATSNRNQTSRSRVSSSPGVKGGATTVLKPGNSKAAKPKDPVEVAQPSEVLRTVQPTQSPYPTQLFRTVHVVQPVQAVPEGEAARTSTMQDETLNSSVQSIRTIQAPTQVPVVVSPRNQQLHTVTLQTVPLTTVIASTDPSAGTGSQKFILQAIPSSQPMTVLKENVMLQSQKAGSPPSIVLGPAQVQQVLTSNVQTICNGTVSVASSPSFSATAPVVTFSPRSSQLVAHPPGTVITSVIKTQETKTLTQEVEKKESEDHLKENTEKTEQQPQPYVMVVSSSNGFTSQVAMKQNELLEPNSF
How it was run: as §1

[5] = target: T4, EHF (Homo sapiens, UniProt Q9NZC4 1-300); conditions: protein: recombinant; tags: N-terminal GST; dsDNA, one strand shown
T4 sequence: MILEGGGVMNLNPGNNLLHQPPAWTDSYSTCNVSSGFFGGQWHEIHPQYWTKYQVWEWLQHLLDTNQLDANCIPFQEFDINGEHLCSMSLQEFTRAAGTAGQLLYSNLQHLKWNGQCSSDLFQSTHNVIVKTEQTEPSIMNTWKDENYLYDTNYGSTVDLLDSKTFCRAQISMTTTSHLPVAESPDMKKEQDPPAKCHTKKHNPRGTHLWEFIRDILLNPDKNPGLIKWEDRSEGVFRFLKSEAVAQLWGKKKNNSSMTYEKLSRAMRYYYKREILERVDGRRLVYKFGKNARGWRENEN
How it was run: as §1

[6] = target: SPI1 (Homo sapiens, UniProt P17947 1-270); conditions: protein: recombinant; tags: N-terminal GST; dsDNA, one strand shown
How it was run: as §1

[7] = target: SPIB (Homo sapiens, UniProt Q01892 1-262); conditions: protein: recombinant; tags: N-terminal GST; dsDNA, one strand shown
SPIB, sequence (Q01892 whole entry): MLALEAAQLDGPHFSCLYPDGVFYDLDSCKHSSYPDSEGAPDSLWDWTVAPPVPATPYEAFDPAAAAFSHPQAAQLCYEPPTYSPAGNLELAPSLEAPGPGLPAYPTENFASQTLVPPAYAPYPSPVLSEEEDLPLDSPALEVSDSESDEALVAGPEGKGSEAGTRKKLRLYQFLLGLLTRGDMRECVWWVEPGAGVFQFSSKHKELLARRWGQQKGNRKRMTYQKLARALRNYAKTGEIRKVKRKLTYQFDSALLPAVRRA
How it was run: as §1

[8] = target: T5, ELK3 (Homo sapiens, UniProt P41970 1-407); conditions: protein: recombinant; tags: N-terminal GST; dsDNA, one strand shown
T5 sequence: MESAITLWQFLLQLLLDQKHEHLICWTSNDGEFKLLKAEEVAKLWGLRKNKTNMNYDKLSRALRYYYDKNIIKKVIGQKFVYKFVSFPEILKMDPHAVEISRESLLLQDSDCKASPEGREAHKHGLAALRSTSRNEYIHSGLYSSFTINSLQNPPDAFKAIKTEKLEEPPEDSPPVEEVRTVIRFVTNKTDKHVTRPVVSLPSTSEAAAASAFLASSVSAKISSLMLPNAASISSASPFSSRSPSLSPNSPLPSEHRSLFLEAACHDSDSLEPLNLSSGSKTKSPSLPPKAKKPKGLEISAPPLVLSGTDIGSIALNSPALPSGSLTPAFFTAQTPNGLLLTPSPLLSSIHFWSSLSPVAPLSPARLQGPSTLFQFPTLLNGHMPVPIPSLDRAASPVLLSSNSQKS
How it was run: as §1

[9] = target: T6, FEV (Homo sapiens, UniProt Q99581 1-238); conditions: protein: recombinant; tags: N-terminal GST; dsDNA, one strand shown
T6 sequence: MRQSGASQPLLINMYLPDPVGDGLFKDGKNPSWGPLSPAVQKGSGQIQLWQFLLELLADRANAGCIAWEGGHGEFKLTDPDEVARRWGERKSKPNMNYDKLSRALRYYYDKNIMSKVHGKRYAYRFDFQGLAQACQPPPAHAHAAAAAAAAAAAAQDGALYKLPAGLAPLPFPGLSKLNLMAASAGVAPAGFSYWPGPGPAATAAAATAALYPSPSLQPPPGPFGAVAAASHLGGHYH
How it was run: as §1

[10] = target: ETV5 (Homo sapiens, UniProt P41161 1-510); conditions: protein: recombinant; tags: N-terminal GST; dsDNA, one strand shown
ETV5, sequence (P41161 whole entry): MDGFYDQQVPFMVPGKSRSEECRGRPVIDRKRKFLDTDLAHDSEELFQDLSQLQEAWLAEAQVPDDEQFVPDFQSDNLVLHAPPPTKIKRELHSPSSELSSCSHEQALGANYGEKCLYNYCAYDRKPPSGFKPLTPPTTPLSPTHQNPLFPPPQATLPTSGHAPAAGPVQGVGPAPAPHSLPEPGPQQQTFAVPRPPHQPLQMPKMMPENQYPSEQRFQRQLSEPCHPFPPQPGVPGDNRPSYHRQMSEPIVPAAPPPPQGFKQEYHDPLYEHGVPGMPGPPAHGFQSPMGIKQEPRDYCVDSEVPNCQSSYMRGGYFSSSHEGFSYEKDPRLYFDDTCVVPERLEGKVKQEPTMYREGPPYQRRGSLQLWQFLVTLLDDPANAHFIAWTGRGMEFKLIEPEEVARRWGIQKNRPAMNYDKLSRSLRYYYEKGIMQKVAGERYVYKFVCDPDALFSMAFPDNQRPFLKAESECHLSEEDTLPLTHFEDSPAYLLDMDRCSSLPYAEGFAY
How it was run: as §1

[11] = target: HSF1 (Homo sapiens, UniProt Q00613 1-529); conditions: protein: recombinant; tags: N-terminal GST; chain copies: 3; dsDNA, one strand shown
HSF1, sequence (Q00613 whole entry): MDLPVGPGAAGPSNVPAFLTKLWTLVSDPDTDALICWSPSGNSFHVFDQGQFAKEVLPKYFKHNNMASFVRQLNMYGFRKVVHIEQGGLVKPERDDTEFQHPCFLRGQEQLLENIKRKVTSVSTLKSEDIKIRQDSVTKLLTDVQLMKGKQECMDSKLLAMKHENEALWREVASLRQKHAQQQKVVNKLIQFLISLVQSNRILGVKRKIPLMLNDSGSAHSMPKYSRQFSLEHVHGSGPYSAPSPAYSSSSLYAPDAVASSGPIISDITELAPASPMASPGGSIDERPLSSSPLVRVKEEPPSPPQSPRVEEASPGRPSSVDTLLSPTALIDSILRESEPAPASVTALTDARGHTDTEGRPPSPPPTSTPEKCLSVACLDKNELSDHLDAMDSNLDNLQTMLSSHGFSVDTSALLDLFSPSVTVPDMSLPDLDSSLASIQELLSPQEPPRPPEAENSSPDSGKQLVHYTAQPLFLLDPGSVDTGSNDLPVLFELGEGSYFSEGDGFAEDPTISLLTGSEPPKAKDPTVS
How it was run: as §1

[12] = target: T7, SPIC (Homo sapiens, UniProt Q8N5J4 1-248); conditions: protein: recombinant; tags: N-terminal GST; dsDNA, one strand shown
T7 sequence: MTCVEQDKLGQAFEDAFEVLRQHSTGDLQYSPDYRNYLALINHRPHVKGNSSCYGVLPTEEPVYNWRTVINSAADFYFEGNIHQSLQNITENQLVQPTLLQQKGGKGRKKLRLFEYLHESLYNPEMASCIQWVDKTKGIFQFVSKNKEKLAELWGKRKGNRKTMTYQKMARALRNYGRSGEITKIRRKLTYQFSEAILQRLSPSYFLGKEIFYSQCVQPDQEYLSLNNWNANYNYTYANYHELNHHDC
How it was run: as §1

[13] = target: ELF4 (Homo sapiens, UniProt Q99607 1-663); conditions: protein: recombinant; tags: N-terminal GST; dsDNA, one strand shown
ELF4, sequence (Q99607 whole entry): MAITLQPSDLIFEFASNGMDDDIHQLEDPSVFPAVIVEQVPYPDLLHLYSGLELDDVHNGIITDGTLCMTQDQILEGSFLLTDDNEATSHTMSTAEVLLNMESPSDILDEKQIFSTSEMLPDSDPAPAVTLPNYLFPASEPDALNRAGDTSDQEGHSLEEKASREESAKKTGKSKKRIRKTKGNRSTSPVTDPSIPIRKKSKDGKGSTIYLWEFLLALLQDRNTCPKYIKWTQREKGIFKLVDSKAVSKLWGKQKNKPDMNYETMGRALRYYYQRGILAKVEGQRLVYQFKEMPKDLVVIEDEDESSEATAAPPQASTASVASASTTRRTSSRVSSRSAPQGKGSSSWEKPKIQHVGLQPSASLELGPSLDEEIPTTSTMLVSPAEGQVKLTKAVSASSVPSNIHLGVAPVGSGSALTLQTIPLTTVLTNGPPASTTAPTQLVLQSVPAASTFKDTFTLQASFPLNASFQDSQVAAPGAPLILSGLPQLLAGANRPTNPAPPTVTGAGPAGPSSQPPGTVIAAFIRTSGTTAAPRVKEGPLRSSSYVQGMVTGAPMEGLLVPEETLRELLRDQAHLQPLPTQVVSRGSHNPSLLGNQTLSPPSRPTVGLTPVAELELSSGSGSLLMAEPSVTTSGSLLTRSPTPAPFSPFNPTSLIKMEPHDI
How it was run: as §1

[14] = target: T8, ELK4 (Homo sapiens, UniProt P28324-2 1-405); conditions: protein: recombinant; tags: N-terminal GST; dsDNA, one strand shown
T8 sequence: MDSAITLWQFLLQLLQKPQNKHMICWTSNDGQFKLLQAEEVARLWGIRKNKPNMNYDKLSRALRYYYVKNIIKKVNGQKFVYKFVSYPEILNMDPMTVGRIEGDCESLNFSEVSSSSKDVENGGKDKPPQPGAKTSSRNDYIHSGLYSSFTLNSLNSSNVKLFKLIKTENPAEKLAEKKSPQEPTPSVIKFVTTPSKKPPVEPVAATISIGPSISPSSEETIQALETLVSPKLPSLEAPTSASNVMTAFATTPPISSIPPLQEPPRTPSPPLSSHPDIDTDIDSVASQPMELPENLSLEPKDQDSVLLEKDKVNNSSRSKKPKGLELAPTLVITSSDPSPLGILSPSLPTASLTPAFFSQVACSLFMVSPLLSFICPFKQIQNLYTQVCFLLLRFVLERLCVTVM
How it was run: as §1

[15] = target: T9, ETV2 (Homo sapiens, UniProt O00321 1-342); conditions: protein: recombinant; tags: N-terminal GST; dsDNA, one strand shown
T9 sequence: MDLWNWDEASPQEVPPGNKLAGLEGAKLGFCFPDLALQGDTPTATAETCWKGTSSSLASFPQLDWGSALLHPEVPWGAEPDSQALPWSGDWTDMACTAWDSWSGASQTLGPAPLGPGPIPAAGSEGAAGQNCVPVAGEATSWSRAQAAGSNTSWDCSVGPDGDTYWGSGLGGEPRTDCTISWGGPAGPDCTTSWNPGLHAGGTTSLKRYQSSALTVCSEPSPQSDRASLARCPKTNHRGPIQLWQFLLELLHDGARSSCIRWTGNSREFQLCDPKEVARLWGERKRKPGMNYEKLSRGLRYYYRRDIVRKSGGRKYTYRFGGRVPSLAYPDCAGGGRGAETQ
How it was run: as §1

[16] = target: T10, ELF3 (Homo sapiens, UniProt P78545 1-371); conditions: protein: recombinant; tags: N-terminal GST; dsDNA, one strand shown
T10 sequence: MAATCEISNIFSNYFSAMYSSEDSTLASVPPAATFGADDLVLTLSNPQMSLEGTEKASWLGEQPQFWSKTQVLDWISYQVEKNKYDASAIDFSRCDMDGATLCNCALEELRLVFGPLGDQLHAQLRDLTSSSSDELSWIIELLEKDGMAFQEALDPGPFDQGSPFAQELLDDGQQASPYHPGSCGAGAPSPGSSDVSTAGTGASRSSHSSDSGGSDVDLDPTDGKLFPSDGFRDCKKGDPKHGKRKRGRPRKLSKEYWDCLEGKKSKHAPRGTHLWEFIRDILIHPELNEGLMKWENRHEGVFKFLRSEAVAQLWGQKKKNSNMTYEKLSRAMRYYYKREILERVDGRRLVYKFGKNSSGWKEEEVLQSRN
How it was run: as §1

[17] = target: CRX (Homo sapiens, UniProt O43186 1-299); conditions: protein: recombinant; tags: N-terminal GST; dsDNA, one strand shown
CRX, sequence (O43186 whole entry): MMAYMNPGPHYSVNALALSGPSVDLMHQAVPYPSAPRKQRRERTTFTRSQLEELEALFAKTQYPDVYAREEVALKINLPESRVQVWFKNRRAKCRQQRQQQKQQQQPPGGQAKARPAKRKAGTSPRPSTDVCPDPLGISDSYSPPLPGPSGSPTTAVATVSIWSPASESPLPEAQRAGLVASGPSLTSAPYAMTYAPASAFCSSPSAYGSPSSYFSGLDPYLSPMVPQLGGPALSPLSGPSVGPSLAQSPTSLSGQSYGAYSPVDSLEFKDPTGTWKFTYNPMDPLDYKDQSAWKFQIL
How it was run: as §1

[18] = target: ETV1 (Homo sapiens, UniProt P50549 1-477); conditions: protein: recombinant; tags: N-terminal GST; dsDNA, one strand shown
ETV1, sequence (P50549 whole entry): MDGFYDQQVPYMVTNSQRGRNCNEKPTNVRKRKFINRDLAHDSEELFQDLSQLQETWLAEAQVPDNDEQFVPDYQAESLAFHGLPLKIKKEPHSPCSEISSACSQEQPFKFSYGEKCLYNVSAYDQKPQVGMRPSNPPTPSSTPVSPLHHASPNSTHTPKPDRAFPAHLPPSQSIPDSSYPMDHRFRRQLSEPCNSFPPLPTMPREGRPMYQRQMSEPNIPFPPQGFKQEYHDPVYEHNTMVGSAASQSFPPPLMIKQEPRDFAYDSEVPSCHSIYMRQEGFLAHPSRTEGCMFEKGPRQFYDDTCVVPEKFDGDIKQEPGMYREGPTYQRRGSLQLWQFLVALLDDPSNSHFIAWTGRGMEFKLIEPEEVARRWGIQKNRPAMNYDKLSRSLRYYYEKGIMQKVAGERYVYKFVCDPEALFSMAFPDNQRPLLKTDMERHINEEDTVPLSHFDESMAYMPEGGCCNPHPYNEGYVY
How it was run: as §1

For CAAATC, the binding signal [1] was 1.06 fold enrichment (6-mer frequency, TF over GST control), the binding signal [2] was 1.08 fold enrichment (6-mer frequency, TF over GST control) and the binding signal [3] was 1.14 fold enrichment (6-mer frequency, TF over GST control). For the same sequence, the binding signal [4] was 1.16 fold enrichment (6-mer frequency, TF over GST control), the binding signal [5] was 1.12 fold enrichment (6-mer frequency, TF over GST control) and the binding signal [6] was 1.04 fold enrichment (6-mer frequency, TF over GST control). The binding signal [7] was 1.11 fold enrichment (6-mer frequency, TF over GST control), the binding signal [8] was 1.01 fold enrichment (6-mer frequency, TF over GST control) and the binding signal [9] was 1.16 fold enrichment (6-mer frequency, TF over GST control). For the same sequence, the binding signal [10] was 1.14 fold enrichment (6-mer frequency, TF over GST control), the binding signal [11] was 1.29 fold enrichment (6-mer frequency, TF over GST control) and the binding signal [12] was 1.17 fold enrichment (6-mer frequency, TF over GST control). The binding signal [13] was 1.12 fold enrichment (6-mer frequency, TF over GST control), the binding signal [14] was 1.17 fold enrichment (6-mer frequency, TF over GST control) and the binding signal [15] was 1.1 fold enrichment (6-mer frequency, TF over GST control). For the same sequence, the binding signal [16] was 1.12 fold enrichment (6-mer frequency, TF over GST control), the binding signal [17] was 1.69 fold enrichment (6-mer frequency, TF over GST control) and the binding signal [18] was 1.15 fold enrichment (6-mer frequency, TF over GST control).

From paper PMC7862700, “An all-to-all approach to the identification of sequence-specific readers for epigenetic DNA modifications on cytosine”
